12-LOX inh – blocks human arachidonate 12S-lipoxygenase; P18054; purified 12hLO, xylenol orange hydroperoxide absorbance; Potency, µM (titrated, usually from 108 µM), inactives show at the highest dose activity change, negative = inhibition, hits mostly inhibitors; 580,000 compounds, 1.1% hits; AID 1671190; also: % is scaled to controls: 0 for no effect and ±100 for the full control effect
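Purified human 12hLO (150 nM final) in 25 mM Hepes, 0.01% Triton X-100, pH 7.0 was preincubated 15 min at room temperature with compound. Then 40 uM arachidonic acid was added, 30 min. Hydroperoxide was read by Fe-XO absorbance ratio 573/405 nm.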
JMJD2A Tudor – blocks the human JMJD2A Tudor domain; O75164; AlphaScreen JMJD2A-Tudor / H3K4me3 peptide binding; Potency, µM (highest dose often 114 µM), for inactives: top-dose activity change, negative = inhibition, hits mostly inhibitors; 390,000 compounds, 4.4% hits; also: % is scaled to controls: 0 for no effect and ±100 for the full control effect; nearly all actives have a fitted effect of over 50% in size
BAZ2B inh – BAZ2B (human) inhibition. Q9UIF8. AlphaScreen BAZ2B-H3K14Ac peptide displacement. Potency, µM (doses to about 114 µM), for inactives: at the highest dose activity change, negative = inhibition, actives largely listed as inhibitors. 360,000 compounds, 4.4% hits; also: % is scaled to controls: 0 for no effect and ±100 for the full control effect; nearly all actives have a fitted effect of over 60% in size
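BAZ2B (50 nM) with biotin-H3(5-23)K14Ac peptide (50 nM) in PBS pH 7.4, 0.01% Tween-20, preformed 30 min, then compound 30 min at room temperature; top concentration 110uM. AlphaScreen streptavidin donor/nickel chelate acceptor beads (10 ug/mL final), 20 min dark, signal read.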
HP1b chromo inh – HP1-beta chromodomain-methylated histone interaction inhibition; P83916; AlphaScreen HP1-beta / biotin-H3K9me3 peptide binding; Potency, µM (doses to about 114 µM), for the others: at the highest dose activity change, negative = inhibition, actives largely listed as inhibitors; 390,000 compounds, 0.56% hits; AID 540317; also: nearly all actives have a fitted effect of over 70% in size
Target sequence (P83916 whole entry, looked up): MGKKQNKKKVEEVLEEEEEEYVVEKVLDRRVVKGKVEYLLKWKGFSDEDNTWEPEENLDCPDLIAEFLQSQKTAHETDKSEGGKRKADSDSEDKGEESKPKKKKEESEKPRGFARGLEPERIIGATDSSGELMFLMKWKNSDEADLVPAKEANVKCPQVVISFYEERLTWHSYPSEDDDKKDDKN
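HP1-beta protein (50 nM final) preincubated 30 min at room temperature with biotinylated H3(1-18)K9me3 peptide (50 nM) in PBS pH 7.4, 0.01% Tween-20, then compound added for 30 min. AlphaScreen streptavidin donor/nickel chelate acceptor beads (10 ug/mL final), 30 min dark, luminescence read.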
Sfp inh – Sfp phosphopantetheinyl transferase inhibition | Q9F4F7 | Biochemical Sfp PPTase activity, qHTS | Potency, µM, inactives show largest response in the series, negative = inhibition, usual class: inhibitors | 310,000 compounds, 3.5% hits | AID 1490;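 also: the enzyme is Sfp with the accession as filed and its product quenches rhodamine fluorescence; 0% = enzyme reaction without inhibitor and -100% = no enzyme wells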
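Fluorescence-quenching assay: 15 nM Sfp-PPTase preincubated 15 min at room temperature with compound, then 5 uM rhodamine-CoA and 12.5 uM BHQ-2-labelled YbbR peptide added. Fluorescence (ex 525/em 598 nm) read at start and after 30 min; difference gives rate.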
G9a inh – blocks human histone lysine methyltransferase G9a; G9a H3K9 monomethylation, AlphaScreen, 2 h; Potency, µM (series often up to 102 µM), for the others: at the highest dose activity, negative = inhibition, most hits filed as inhibitors; AID 504332; 350,000 compounds, 8.8% hits; Q96KQ7; also: % is scaled to controls: 0 for no effect and ±100 for the full control effect; nearly all actives have a fitted effect of over 75% in size
Target sequence (Q96KQ7 913-1193 limits assumed): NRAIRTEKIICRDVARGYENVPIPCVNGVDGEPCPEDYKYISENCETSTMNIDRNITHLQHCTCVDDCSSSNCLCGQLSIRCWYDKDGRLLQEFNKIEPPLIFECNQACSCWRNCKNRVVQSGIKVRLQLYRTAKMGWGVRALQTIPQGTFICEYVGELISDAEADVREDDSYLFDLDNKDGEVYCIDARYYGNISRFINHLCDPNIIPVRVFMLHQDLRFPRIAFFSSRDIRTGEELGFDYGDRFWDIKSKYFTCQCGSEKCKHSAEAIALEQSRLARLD
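Methyltransferase reactions run at room temperature for 2 h (20 nM enzyme, 500 nM biotin-H3K9 peptide, 20 uM SAM) after a 15 min compound preincubation; product detected by AlphaScreen beads and anti-H3K9me1 antibody.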
* marks the source's active call; other numbers are inactive results; ? = inconclusive; / = no result given; [ ] = dose if it differs, or a comment. An excerpt weighted towards active compounds, which were near 8.7% of everything screened. Calls follow the shape of the dose curve; as a rule, active = well fitted curve in the direction sought with a large enough effect; inconclusive = small, poorly fitted or top-dose-only effect, or another doubt; inactive = no such curve, though single readings can be large; an effect the other way counts as inactive or inconclusive. Potency is read from the fitted curve at half-maximal effect.

SMILES	12-LOX inh	JMJD2A Tudor	BAZ2B inh	HP1b chromo inh	Sfp inh	G9a inh
Cn1c(=O)[nH]c(=O)c2c1nc(SCC(=O)O)n2Cc1ccccc1	-34.3%	25.1µM*	7.8%	?	18.0%	22.4µM*
O=C(CCc1nc2ccccc2c(=O)[nH]1)NCC(=O)Nc1ccc(F)c(F)c1	-7.1%	-10.3%	-4.5%	22.6%	/	20.7%[59 µM]
O=C(NCc1cccs1)c1ccc2c(c1)sc1nc(-c3ccc(F)cc3)cn12	-8.3%	-19.1%	-16.9%	42.0%	/	10µM*
O=C(/C=C/c1ccccc1)NC(=S)NNC(=O)c1cccnc1	0.0%	-19.4%	-8.3%	23.1%	23.0%	22.4µM*
O=C(NCc1ccncc1)c1ccc(C2CCCCC2)cc1	2.0%	/	/	/	/	/
Cc1ncsc1C(=O)N1CCC(C(=O)O)(n2ccc(-c3ccco3)n2)CC1	11.0%	/	/	/	/	/
Oc1ccc2ccccc2c1CNc1ccc2ccccc2c1	?	31.6µM*	/	?	/	/
N#Cc1c(-c2cccc(Br)c2)cc(-c2ccco2)[nH]c1=O	17.8µM*	?	44.7µM*	-3.3%	?	11.2µM*
Cc1nc2c(cc(OCc3ccc(F)cc3)c3ccsc32)s1	-1.2%	/	/	/	/	/
CCCCC1=CC2=C(c3ccco3)C(=O)C(C)(OC(=O)c3ccc(OC)cc3)C(=O)C2=CN1CCc1c[nH]c2ccccc12 (stereo not drawn)	/	/	/	/	7.2%	/
CN(CC(=O)Nc1cccc(F)c1)CC(=O)Nc1ccccc1[N+](=O)[O-]	-2.6%	-17.5%	?	25.8%	8.9%	-44.7%[59 µM]
COc1ccc(/C=N/N=C2/NC(=O)CC(C(=O)O)S2)cc1 (stereo not drawn)	11.8%	-9.1%	2.3%	13.9%	0.5%	?
COc1ccc(C(=O)c2ccc(OC)c3cccc(O)c23)cc1OC	74.9%	?	?	6.3%	-16.5%	56.2µM*
CCOC(=O)c1c(C)nc2c(c1-c1ccccc1)C(=O)c1ccccc1-2	1.0%	-32.5%	?	-4.9%	-10.3%	-38.1%
CCCN(CC(=O)Nc1ccccc1OC)C(=O)c1cc(-c2cccs2)nn1-c1ccccc1	?	-15.2%	-3.1%	29.0%	/	44.7µM*
Cc1cnn(CCC(=O)N[C@@H]2CN(Cc3cccnc3)C[C@H]2CN(C)C)c1	83.6%	/	/	/	/	/
O=C1N[C@H](Cc2ccc(O)cc2)C(=O)N2CC[C@H](NS(=O)(=O)c3ccc(Cl)cc3)C[C@@H]12	-52.7%	/	/	/	/	/
CCN(C(=O)Cn1ccn2nc(-c3ccc(F)cc3)c(CO)c2c1=O)c1ccccc1	-10.5%	/	/	/	/	/
CCC(=O)N1CCc2cc(S(=O)(=O)CCC(=O)Nc3ccc(F)c(F)c3)ccc21	-0.9%[57.4 µM]	-23.3%	56.2µM*	22.3%	24.2%	5.2%
O=C(Nc1ccccc1)Nc1ccccc1	13.1%	-6.1%	/	28.3%	3.5%	-27.9%[2.33 µM]
COc1ccc(S(=O)(=O)c2cn(CC(=O)Nc3ccc(C)c(F)c3)c3nc(C)ccc3c2=O)cc1	-29.0%	/	/	/	/	/
CC(C)c1ccc(/C=C/C(=O)NCCC2=CCCCC2)cc1	39.8µM*	-3.7%	5.6%	24.2%	-4.6%	?
CCc1ccccc1N1CSC2=C(C#N)C(c3cc(OC)c(OC)cc3OC)CC(=O)N2C1 (stereo not drawn)	?	8.91µM*	50.1µM*	-75.4%	0.891µM*	?
N#Cc1ccc(NCCc2ccccn2)c([N+](=O)[O-])c1	15.3%	-17.9%	-10.6%	36.2%	-1.6%	/
Cc1cc(C([O-])=C(C(=S)Nc2ccccc2)[n+]2ccccc2)c(C)n1-c1ccccc1	?	31.6µM*	/	?	/	/
SMILES	12-LOX inh	JMJD2A Tudor	BAZ2B inh	HP1b chromo inh	Sfp inh	G9a inh
Cc1[nH]n(C(N)=S)c(=O)c1N=Nc1ccc([N+](=O)[O-])cc1Cl	10µM*	?	28.2µM*	?	6.0%	25.1µM*
CCC(=O)N(C1CCOCC1)C1CCN(S(=O)(=O)c2cn(C)cn2)CC1	62.1%	/	/	/	/	/
CCOc1cc(CNn2cn[nH]c2=S)cc(Cl)c1OCc1ccccc1F	?	?	-1.6%	8.6%	6.6%	7.94µM*
CNC(=O)COC(=O)/C=C/c1c(C)nn(-c2ccccc2)c1C	-9.2%	6.4%	7.6%	13.2%	12.9%	50.1µM*
COc1ccc(NC(=O)c2c(-n3cnnn3)sc(C)c2C)cc1Cl	6.5%	/	/	/	/	/
CCc1cc(-c2n[nH]c(=S)n2CC)cs1	?	8.91µM*	-11.8%	-13.9%	-11.1%	?
CCOC(=O)c1[nH]c(C)c(C(=O)NC2CCCCC2)c1C	434.5%	-9.9%	9.8%	43.0%	4.6%	79.4µM*
Cc1ccc(C(=O)CSC2=C(C#N)C(c3ccco3)C3=C(CCCC3=O)N2)cc1 (stereo not drawn)	?	-30.6%	?	20.0%	-22.8%	-6.5%[59 µM]
CNC(=O)c1cc(-c2ccc([S+](C)(=O)[O-])cc2)cc2c1OCCN2Cc1cccnc1	-15.8%[176 µM]	/	/	/	/	/
COc1ccc(NC2CCCN(C(=O)c3ccccc3C(F)(F)F)C2)cc1OC (stereo not drawn)	-5.3%	/	/	/	/	/
CC(C)(C)c1ccc(O)c(O)c1	35.5µM*	12.6µM*	-7.6%	?	/	9.1%[0.501 µM]
Cc1[nH]c(C)c(S(=O)(=O)N2CCN(c3ccccc3)CC2)c1C(=O)N1CCCC1	26.5%	-25.2%	-11.7%	6.0%	-2.3%	44.7µM*
Oc1ccc(/C=N/NC(=S)NC2CC3CCC2C3)cc1 (stereo not drawn)	17.8µM*	-35.0%	?	5.7%	-0.4%	/
O=C(NCc1ccco1)c1cc2c(s1)CCN(C(=O)c1ccc(Cl)cc1)C2	13.7%	/	/	/	/	/
CCC(CC)C(=O)Nc1ccccc1C	-1.7%	/	/	/	/	/
S=c1[nH]nc(C2CCCCC2)o1	?	20µM*	-13.3%	-2.9%	-28.3%	28.2µM*
O=C(/C=C/c1ccc(O)c(O)c1)NC(=O)c1ccccc1O	39.8µM*	63.1µM*	50.1µM*	?	-12.3%	5.1%[12.7 µM]
CCCCN1C(=O)/C(=C/C=C2\SCCN2C)SC1=S	?	35.5µM*	10µM*	28.2µM*	-20.1%	12.6µM*
O=C(O)CCC(=O)N1CCC(N(Cc2ccccc2)C2CCOCC2)CC1	20.8%	/	/	/	/	/
CC(C)C1=Nc2cccc3cccc(c23)N1	?	-15.7%[57.1 µM]	?	-7.3%	35.5µM*	28.2µM*

Source: PubChem BioAssay
